PubChem BioAssay AID1259417 (TB Discovery Research, Infectious Disease Research Institute, 2018)
About 760 (69%) of roughly 1,100 compounds were called active. No rule for the calls is given here. The set was probably picked from earlier hits. The list shows a part of the results.

Test: M. tuberculosis growth inhibition, HTS (AID 1259417);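 also: bacteria grown with compound for 5 days at 37 °C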
Conditions: stronger effect = higher value, concentration not given here
[1] = M. tuberculosis DsRed fluorescence growth inhibition
[2] = M. tuberculosis growth inhibition

Row | Compound | inhibition [1] | inhibition [2]
1 | Cc1ccc(NC(=O)CC2COc3ccccc3O2)cc1Cl (centres undefined) | 2.96% (inactive) | -10.1%
2 | COC(=O)Cc1c(C)c2ccc(OCC(=O)OCc3ccccc3)c(C)c2oc1=O | 4.42% (active) | 54%
3 | COCCCNC(=O)c1c(NC(=O)c2ccccc2OC)sc2c1CCCC2 | 2.12% (inactive) | -22.4%
4 | O=C(c1ccc(Cl)cc1)c1ccc(OCC(O)CN2CCN(Cc3ccccc3)CC2)cc1 (centres undefined) | 8.82% (inactive) | -14%
5 | CCOC(=O)COc1cc2c3c(c(=O)oc2cc1C)CCCC3 | 43% (active) | 89.3%
6 | O=C(Nc1ccc(C(F)(F)F)cc1)Nc1cccc(Cl)c1 | 99.7% (active) | 100%
7 | O=C(c1ccccc1)c1ccc(OCC(O)Cn2cnc3ccccc32)cc1 (centres undefined) | -0.545% (inactive) | -3.24%
8 | COc1ccc(C(=O)Nc2nnc(C3=COCCO3)o2)cc1 | -1.74% (inactive) | -16.2%
9 | O=C(NCCSc1c[nH]c2ccccc12)c1cc2ccccc2oc1=O | 20.8% (active) | 42.8%
10 | CCCCCn1c(NCc2ccc(N(C)C)cc2)nc2ccccc21 | -0.00251% (inactive) | -15.7%
11 | COc1cccc(C(=O)NC(=S)Nc2ccc(N3CCN(C(=O)c4cccs4)CC3)c(Cl)c2)c1 | 62% (active) | 11.5%
12 | Cc1ccc(CSCC(=O)Nc2ccccc2)cc1 | 3.53% (active) | 35.4%
13 | O=C(Cc1ccc(F)cc1)Nc1ccc(Cl)c(C(F)(F)F)c1 | 50.9% (active) | 31.5%
14 | CO[C@H]1C=CO[C@@]2(C)Oc3c(C)c(O)c4c(O)c(c5c(c4c3C2=O)=NC2(CCN(CC(C)C)CC2)N=5)NC(=O)C(C)=CC=C[C@H](C)[C@H](O)[C@@H](C)[C@@H](O)[C@@H](C)[C@H](OC(C)=O)[C@@H]1C | 100% (active) | 101%
15 | CCOC(=O)COc1ccc2c(C#N)c3ccccn3c2c1 | -0.849% (inactive) | 22.1%
16 | O=C(CCN1C(=O)C2C3C=CC(C4CC34)C2C1=O)Oc1cccc2cccnc12 (centres undefined) | 100% (active) | 101%
17 | O=C(NNc1nc2c(F)cc(F)cc2s1)c1coc2ccccc2c1=O | -0.752% (inactive) | -17.4%
18 | Cc1cc(Nc2ccccc2)n(-c2nc3ccccc3[nH]2)n1 | 86.8% (active) | 93.2%
19 | CN(C)c1ccc(NC(=O)c2ccncc2)cc1 | 98% (active) | 100%
20 | CCOC(=O)COc1ccc2c(c1)c(C(=O)OCC)c(C)n2CC | 51.2% (active) | 69.6%
21 | Cn1c(NC(=S)Nc2ccccc2)nc2ccccc21 | 21.4% (active) | 48.5%

Row | Compound | inhibition [1] | inhibition [2]
22 | O=C(Nc1nccs1)c1ccc(CSc2ccccc2)o1 | 28.2% (active) | 69.6%
23 | COc1cccc(OCCNC(=O)c2cc([N+](=O)[O-])cc([N+](=O)[O-])c2)c1 | 98.1% (active) | 95.3%
24 | COc1ccc(C)cc1NC(=O)c1ccc(Cc2ccc(C)cc2)o1 | 98.3% (active) | 101%
25 | COC(=O)COc1ccc(NC(=O)COc2ccc(C(C)(C)C)cc2)cc1 | 98.8% (active) | 99.4%
26 | COc1cccc(-c2nnc(NC(=O)c3cccc(F)c3)o2)c1 | 89.3% (active) | 93.2%
27 | COc1ccc(CCNC(=O)c2ccc(C#CC(C)(C)O)s2)cc1 | 92.7% (active) | 80.8%
28 | Nc1c(C(=O)Nc2ccc(Br)cc2)sc2nc3c(c(-c4cccs4)c12)CCCC3 | 5.67% (inactive) | -16.7%
29 | COc1ccc(-c2cc(C(=O)NN=CC=Cc3ccccc3OC)[nH]n2)cc1 | 9.99% (active) | 65%
30 | CCC(C)c1ccc(OCCCCn2ccnc2)cc1 (centres undefined) | 100% (active) | 100%
31 | O=C(OCC#CCSc1nnc(-c2ccccc2)o1)c1ccco1 | 44% (active) | 10.3%
32 | CC(C)C(=O)N1CCN(c2ccccc2NC(=O)c2ccc([N+](=O)[O-])o2)CC1 | 19.7% (inactive) | 5.43%
33 | O=C(NCCc1c[nH]c2ccccc12)c1cc2ccccc2oc1=O | 99.2% (active) | 96%
34 | CC(C)Cn1c(N2CCN(Cc3ccc(Cl)c(Cl)c3)CC2)nc2c1c(=O)[nH]c(=O)n2C | 7.43% (active) | 34.1%
35 | O=C(Nc1nnc(C2=COCCO2)o1)c1cccc(Cl)c1 | 12.5% (inactive) | 27.2%
36 | COC(=O)CSc1nnc(-c2ccc(OC)cc2OC)o1 | 85.8% (active) | 94.2%
37 | O=C(Nc1nnc(-c2ccco2)o1)c1cccc(C(F)(F)F)c1 | 88.4% (active) | 94.4%
38 | Cc1cccc(C)c1OCc1nnc(SCC(=O)NCCc2ccccc2)o1 | 84.2% (active) | 73.9%
39 | CC1CCC(C(C)C)C(OC(=O)Cn2c(-c3ccc(F)cc3)[n+](C)c3ccccc32)C1 (centres undefined) | 94.3% (active) | 97.5%
40 | CCOC(=O)COc1ccc(-c2ccc(C)cc2)cc1 | 24.3% (active) | 81.2%
41 | Cc1cc(C)c2c(c1)c(-c1ccccc1)c(-c1ccccc1)n2CC(O)CN1CCN(CCO)CC1 (centres undefined) | 48.4% (active) | 39.3%
42 | CCOC(=O)c1c(NC(=O)c2cccc(OC)c2)sc(C)c1-c1ccccc1 | 0.932% (inactive) | -15.9%
